The values that follow come from PubChem BioAssay (EPA / NIEHS).

Test [1] is described as follows: ATG_TAL_CIS: Attagene CIS-FACTORIAL HepG2 Assay for human TAL Basal Promoter (AID 2282966; active means hit-call score of the fitted dose curve at least 0.9, where 1 is the maximum; inactive means score below 0.9;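 further: background control endpoint measuring basal TAL promoter reporter mRNA not a specific factor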). The following applies: HepG2 Attagene cis-factorial TAL promoter reporter; actives raise or lower the signal. The gist of the method: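 Basal-promoter background-control endpoint from a multiplexed HepG2 reporter panel. Cells were exposed 24 h, then reporter mRNA was read by RT-PCR/CE fluorescence and fitted in both directions relative to DMSO.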

The nature of test [2]: ATG_TGFb_CIS: Attagene CIS-FACTORIAL HepG2 Assay for human Transforming Growth Factor (TGF) (AID 2282967; active means hit-call score of the fitted dose curve at least 0.9, where 1 is the maximum; inactive means score below 0.9). As to conditions: HepG2 Attagene CIS TGFb reporter, mRNA transcription; actives raise or lower the signal. The method in brief:
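Cells were dosed for 24 hours, after which total RNA was reverse-transcribed and reporter sequences amplified, labeled and sized by capillary electrophoresis. Activity was fitted in both directions against DMSO.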

Test [3] can be described thus: ATG_VDRE_CIS: Attagene CIS-FACTORIAL HepG2 Assay for human Vitamin D Receptor Element (VDRE) (AID 2282968; active means hit-call score of the fitted dose curve at least 0.9, where 1 is the maximum; inactive means score below 0.9). As to conditions: HepG2 VDRE cis-reporter transcription, actives raise or lower the signal. The method in brief:
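Readout is VDRE-driven reporter mRNA reflecting endogenous factor activity in human HepG2 cells, sampled 24 h post-dose. Quantification used labelled RT-PCR products separated by capillary electrophoresis; bidirectional analysis relative to DMSO.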

For test [4], the target named is Nuclear receptor subfamily 1 group I member 3 (Homo sapiens) (UniProt Q14994). The experiment in a line: ATG_CAR_TRANS: Attagene TRANS-FACTORIAL HepG2 Assay for human Constitutive Androstane Receptor (CAR) (AID 2282969).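 Further: activators raise reporter mRNA above DMSO so AC50 marks induction.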 The following applies: HepG2 Attagene TRANS-FACTORIAL CAR reporter. The gist of the method:
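Signal is reporter mRNA induction relative to DMSO, measured 24 h after dosing by RT-PCR with fluorescent primer extension and capillary electrophoresis. Human HepG2 liver cells carried transiently transfected chimeric NR-Gal4/GAL4-UAS reporter constructs.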

The target in test [5] is X-box-binding protein 1 (Homo sapiens) (UniProt P17861). The experiment in a line: ATG_Xbp1_CIS: Attagene CIS-FACTORIAL HepG2 Assay for human X-box Binding Protein 1 (XBP1) (AID 2282972; active means hit-call score of the fitted dose curve at least 0.9, where 1 is the maximum; inactive means score below 0.9). As to conditions: HepG2 XBP1 cis-element reporter, Attagene multiplex; actives raise or lower the signal. The method in brief: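 Read-out: fluorescent reporter mRNA fragments resolved by capillary electrophoresis after RT-PCR. Human HepG2 liver cells carried transfected cis-promoter reporter units and were exposed to chemicals for 24 hours. Gain or loss of signal fitted relative to DMSO baseline.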

The nature of test [6]: ATG_M_19_TRANS: Attagene TRANS-FACTORIAL HepG2 Assay for M19 Transcription Factor (Internal Marker) (AID 2282974). The following applies: HepG2 Attagene TRANS-FACTORIAL M19 internal marker reporter. The method in brief:
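Fluorescence of 6-FAM-labelled reporter cDNA fragments, separated by capillary electrophoresis, served as the readout. These derived from HepG2 cells carrying transfected GAL4-UAS reporter units after 24 h dosing, with DMSO as negative control.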

Test [7] is described as follows: ATG_GAL4_TRANS: Attagene TRANS-FACTORIAL HepG2 Assay for GAL4 (Internal Marker) (AID 2282976). The following applies: HepG2 Attagene TRANS GAL4 internal marker reporter. The gist of the method: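 Background-control readout: GAL4-UAS reporter transcript in transiently transfected HepG2 cells after 24 h compound exposure. Measured by RT-PCR, 6-FAM primer extension, HpaI digest and capillary electrophoresis; gain-of-signal fit versus DMSO.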

The target of test [8] is Glucocorticoid receptor (Homo sapiens) (UniProt P04150). The test is described as follows: ATG_GR_TRANS: Attagene TRANS-FACTORIAL HepG2 Assay for human Glucocorticoid Receptor (GR) (AID 2282978).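 Further: activators score as hits since higher reporter transcript over DMSO is fitted.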 As to conditions: HepG2 Attagene TRANS GR reporter, mRNA transcription. The gist of the method: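 Fluorescent capillary-electrophoresis quantitation of reporter mRNA is the readout, taken 24 h after dosing human HepG2 cells carrying transiently transfected GAL4-UAS reporter units activated by chimeric NR-GAL4 fusions; activity scored as induction over DMSO.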

The target of test [9] is Oxysterols receptor LXR-beta (Homo sapiens) (UniProt P55055). The experiment in a line: ATG_LXRb_TRANS: Attagene TRANS-FACTORIAL HepG2 Assay for human Liver X Receptor beta (LXRb) (AID 2282981). As to conditions: HepG2 Attagene TRANS GAL4-LXRb reporter, mRNA. The method in brief:
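After 24 h chemical treatment of transfected HepG2 cells carrying exogenous NR-Gal4 chimeras, reporter mRNA was quantified by fluorescent RT-PCR and capillary electrophoresis; activity taken as increase over DMSO controls.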

The target of test [10] is Transcriptional activator Myb (Homo sapiens) (UniProt P10242). The experiment in a line: ATG_Myb_CIS: Attagene CIS-FACTORIAL HepG2 Assay for human Myeloblastosis (Myb) Proto-Oncogene Transcription Factor (AID 2282986; active means hit-call score of the fitted dose curve at least 0.9, where 1 is the maximum; inactive means score below 0.9). The following applies: HepG2 Attagene CIS-FACTORIAL Myb reporter transcription; actives raise or lower the signal. The gist of the method:
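Reporter transcript levels, quantified by fluorescent RT-PCR and capillary electrophoresis, serve as the read-out. Transfected HepG2 cells carrying cis-promoter reporter units are dosed for 24 hours, and curves are fitted bidirectionally against DMSO controls.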

For test [11], the target named is Hepatocyte nuclear factor 4-alpha (Homo sapiens) (UniProt P41235). The experiment in a line: ATG_HNF4a_TRANS: Attagene TRANS-FACTORIAL HepG2 Assay for human Hepatocyte Nuclear Factor 4 alpha (HNF4a) (AID 2282982). The following applies: HepG2 HNF4a transactivation reporter, mRNA readout. The method in brief:
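Activity of an exogenous HNF4a–Gal4 fusion scored as induced GAL4-UAS reporter transcripts after 24 h chemical exposure of transfected human HepG2 cells. Read-out via RT-PCR with 6-FAM labelling and capillary electrophoresis; rise over DMSO baseline.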

The nature of test [12]: ATG_M_06_TRANS: Attagene TRANS-FACTORIAL HepG2 Assay for M06 Transcription Factor (Internal Marker) (AID 2282983). The following applies: HepG2 Attagene TRANS M06 internal marker reporter. The method in brief:
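mRNA levels of a reporter transcript, quantified as FAM fluorescence on capillary electrophoresis, served as readout. HepG2 cells expressing exogenous GAL4-chimera reporter constructs were exposed for 24 h. Gain of signal over DMSO was evaluated.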

Test [13] addresses Nuclear receptor subfamily 4 group A member 2 (Homo sapiens) (UniProt P43354). The test is described as follows: ATG_NURR1_TRANS: Attagene TRANS-FACTORIAL HepG2 Assay for human Nuclear Receptor Related Protein 1 (NURR1) (AID 2282985). As to conditions: HepG2 Attagene TRANS reporter, mRNA readout. The method in brief:
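Reporter transcript induction, measured by RT-PCR with fluorescent labelling, HpaI digestion and capillary electrophoresis, after 24 hr dosing of human HepG2 cells transiently expressing an exogenous NR-Gal4 fusion with GAL4-UAS-driven reporters; DMSO as baseline.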

Test [14] concerns the target Steroid hormone receptor ERR1 (Homo sapiens) (UniProt P11474). The test is described as follows: ATG_ERRa_TRANS: Attagene TRANS-FACTORIAL HepG2 Assay for human Estrogen-Related Receptor alpha (ERRa) (AID 2282971). As to conditions: HepG2 Attagene TRANS reporter, ERRa transactivation. The gist of the method:
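HepG2 cells transiently transfected with GAL4-UAS reporter units and chimeric NR-Gal4 constructs; after 24 hour compound incubation, reporter mRNA quantified by RT-PCR, fluorescent labelling and capillary electrophoresis, gain of signal versus DMSO.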

The target of test [15] is Estrogen-related receptor gamma (Homo sapiens) (UniProt P62508). The test is described as follows: ATG_ERRg_TRANS: Attagene TRANS-FACTORIAL HepG2 Assay for human Estrogen-Related Receptor gamma (ERRg) (AID 2282977).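 Further: hits increase reporter signal over DMSO so potencies reflect activators.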 As to conditions: HepG2 Attagene TRANS reporter, ERRg transactivation. The method in brief: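 Exogenous NR-Gal4 chimera activity measured as reporter transcript induction after 24 h in transiently transfected HepG2 cells. RNA reverse-transcribed, PCR-amplified, 6-FAM-labelled and resolved by capillary electrophoresis; increase over DMSO baseline.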

Test [16] addresses Bile acid receptor (Homo sapiens) (UniProt Q96RI1). The test is described as follows: ATG_FXR_TRANS: Attagene TRANS-FACTORIAL HepG2 Assay for Farnesoid X Receptor (FXR) (AID 2282979).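 Further: hits raise reporter mRNA above DMSO so AC50 marks FXR activation.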 The following applies: HepG2 Attagene TRANS FXR-GAL4 reporter transcription. The gist of the method:
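HepG2 cells were transiently transfected with GAL4-UAS reporters driven by chimeric NR-Gal4 proteins and dosed for 24 h. Reporter mRNA was quantified by RT-PCR, fluorescent labelling, HpaI digestion and capillary electrophoresis, with gain of signal scored versus DMSO.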

Several values for one entry are separate records, joined by “and”; a condition that tells them apart may be missing. Identical values can stand only once. Inconclusive results are not listed. Where a structure was tested more than once in an assay, its records may differ in their call. Activity calls are given as the source filed them. How the source made its calls, unless noted: active means hit-call score of the fitted dose curve at least 0.9, where 1 is the maximum; inconclusive means response in the unintended direction; inactive means score below 0.9.

Chain of Bile acid receptor (Homo sapiens) (Q96RI1 whole entry, looked up, the tested form may be a part): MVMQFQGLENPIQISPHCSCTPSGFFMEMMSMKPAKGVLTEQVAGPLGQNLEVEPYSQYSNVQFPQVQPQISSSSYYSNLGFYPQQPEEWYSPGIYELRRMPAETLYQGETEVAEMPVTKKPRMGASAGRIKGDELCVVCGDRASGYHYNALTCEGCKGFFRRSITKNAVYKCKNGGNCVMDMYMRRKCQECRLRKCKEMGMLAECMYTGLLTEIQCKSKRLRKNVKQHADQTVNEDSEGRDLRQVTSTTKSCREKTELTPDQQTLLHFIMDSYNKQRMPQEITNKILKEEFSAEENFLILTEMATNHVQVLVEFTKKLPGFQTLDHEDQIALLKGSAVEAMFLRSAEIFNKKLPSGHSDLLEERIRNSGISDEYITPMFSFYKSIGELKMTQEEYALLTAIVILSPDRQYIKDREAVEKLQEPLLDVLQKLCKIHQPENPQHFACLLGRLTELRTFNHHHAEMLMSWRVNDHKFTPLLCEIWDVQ
Chain of Hepatocyte nuclear factor 4-alpha (Homo sapiens) (P41235 whole entry, looked up, the tested form may be a part): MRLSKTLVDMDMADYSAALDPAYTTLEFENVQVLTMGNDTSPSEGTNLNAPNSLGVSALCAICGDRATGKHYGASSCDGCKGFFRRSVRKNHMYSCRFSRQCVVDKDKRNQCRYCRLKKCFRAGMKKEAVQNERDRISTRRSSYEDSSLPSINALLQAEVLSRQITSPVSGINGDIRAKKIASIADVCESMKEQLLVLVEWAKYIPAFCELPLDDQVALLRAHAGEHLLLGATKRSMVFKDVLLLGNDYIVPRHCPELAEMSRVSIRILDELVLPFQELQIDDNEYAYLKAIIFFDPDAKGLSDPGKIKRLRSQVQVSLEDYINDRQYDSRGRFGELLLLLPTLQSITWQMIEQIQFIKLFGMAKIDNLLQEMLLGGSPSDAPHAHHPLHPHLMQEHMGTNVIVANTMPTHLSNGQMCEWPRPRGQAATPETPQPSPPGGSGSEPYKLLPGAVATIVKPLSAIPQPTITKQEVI
Chain of Nuclear receptor subfamily 1 group I member 3 (Homo sapiens) (Q14994 whole entry, looked up, the tested form may be a part): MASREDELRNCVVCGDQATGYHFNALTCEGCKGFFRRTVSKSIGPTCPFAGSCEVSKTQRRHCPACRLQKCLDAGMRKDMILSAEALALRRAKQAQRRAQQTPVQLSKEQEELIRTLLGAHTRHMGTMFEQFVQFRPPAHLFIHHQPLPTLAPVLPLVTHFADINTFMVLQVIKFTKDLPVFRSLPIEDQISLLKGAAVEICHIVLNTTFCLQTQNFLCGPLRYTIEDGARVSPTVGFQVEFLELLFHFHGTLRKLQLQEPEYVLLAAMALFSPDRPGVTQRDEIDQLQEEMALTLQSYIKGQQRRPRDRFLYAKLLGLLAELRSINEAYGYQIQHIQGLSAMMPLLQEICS
Chain of Nuclear receptor subfamily 4 group A member 2 (Homo sapiens) (P43354 whole entry, looked up, the tested form may be a part): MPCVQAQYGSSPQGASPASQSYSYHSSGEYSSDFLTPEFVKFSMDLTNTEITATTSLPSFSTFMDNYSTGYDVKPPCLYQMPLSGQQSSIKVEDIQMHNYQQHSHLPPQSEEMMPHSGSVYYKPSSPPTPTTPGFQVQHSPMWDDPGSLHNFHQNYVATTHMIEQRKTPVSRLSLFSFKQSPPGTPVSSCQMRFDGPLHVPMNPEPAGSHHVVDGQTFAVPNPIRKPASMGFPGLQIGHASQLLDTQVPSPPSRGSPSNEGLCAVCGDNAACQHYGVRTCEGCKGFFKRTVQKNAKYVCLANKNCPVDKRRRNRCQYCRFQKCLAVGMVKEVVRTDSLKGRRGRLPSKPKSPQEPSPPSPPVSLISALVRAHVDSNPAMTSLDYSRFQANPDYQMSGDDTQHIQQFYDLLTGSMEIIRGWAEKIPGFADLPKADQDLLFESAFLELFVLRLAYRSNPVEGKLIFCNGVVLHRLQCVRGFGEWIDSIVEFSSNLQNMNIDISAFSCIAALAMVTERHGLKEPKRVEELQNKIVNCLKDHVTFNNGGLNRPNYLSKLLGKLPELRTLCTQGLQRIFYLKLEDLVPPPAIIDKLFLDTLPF
Chain of X-box-binding protein 1 (Homo sapiens) (P17861 whole entry, looked up, the tested form may be a part): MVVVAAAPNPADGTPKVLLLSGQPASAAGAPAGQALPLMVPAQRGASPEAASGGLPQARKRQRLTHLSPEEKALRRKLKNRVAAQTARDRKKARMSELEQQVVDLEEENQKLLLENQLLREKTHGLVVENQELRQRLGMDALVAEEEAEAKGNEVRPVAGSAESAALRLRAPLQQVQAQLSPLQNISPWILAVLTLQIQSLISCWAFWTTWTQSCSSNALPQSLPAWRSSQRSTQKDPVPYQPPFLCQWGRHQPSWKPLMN
Chain of Glucocorticoid receptor (Homo sapiens) (P04150 whole entry, looked up, the tested form may be a part): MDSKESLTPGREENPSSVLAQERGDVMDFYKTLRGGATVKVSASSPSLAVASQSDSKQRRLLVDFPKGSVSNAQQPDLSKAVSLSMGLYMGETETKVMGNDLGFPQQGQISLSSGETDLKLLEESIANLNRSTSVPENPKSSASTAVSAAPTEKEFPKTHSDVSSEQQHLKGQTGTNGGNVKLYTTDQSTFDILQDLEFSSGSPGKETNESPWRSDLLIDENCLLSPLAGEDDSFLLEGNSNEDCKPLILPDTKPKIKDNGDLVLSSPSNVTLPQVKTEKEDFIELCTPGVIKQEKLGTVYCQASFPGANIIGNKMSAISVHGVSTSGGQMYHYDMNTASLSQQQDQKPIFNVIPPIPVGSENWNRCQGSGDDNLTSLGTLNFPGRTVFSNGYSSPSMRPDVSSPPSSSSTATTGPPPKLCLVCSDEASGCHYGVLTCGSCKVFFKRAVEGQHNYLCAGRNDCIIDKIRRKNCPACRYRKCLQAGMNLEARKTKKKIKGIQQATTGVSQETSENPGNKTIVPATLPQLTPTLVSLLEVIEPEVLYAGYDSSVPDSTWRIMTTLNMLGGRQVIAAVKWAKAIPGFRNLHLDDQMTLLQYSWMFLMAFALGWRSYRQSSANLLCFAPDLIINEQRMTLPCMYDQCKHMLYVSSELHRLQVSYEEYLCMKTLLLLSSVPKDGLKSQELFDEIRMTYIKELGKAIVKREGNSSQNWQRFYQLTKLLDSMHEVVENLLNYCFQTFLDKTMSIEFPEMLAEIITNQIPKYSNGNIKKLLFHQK
Chain of Transcriptional activator Myb (Homo sapiens) (P10242 whole entry, looked up): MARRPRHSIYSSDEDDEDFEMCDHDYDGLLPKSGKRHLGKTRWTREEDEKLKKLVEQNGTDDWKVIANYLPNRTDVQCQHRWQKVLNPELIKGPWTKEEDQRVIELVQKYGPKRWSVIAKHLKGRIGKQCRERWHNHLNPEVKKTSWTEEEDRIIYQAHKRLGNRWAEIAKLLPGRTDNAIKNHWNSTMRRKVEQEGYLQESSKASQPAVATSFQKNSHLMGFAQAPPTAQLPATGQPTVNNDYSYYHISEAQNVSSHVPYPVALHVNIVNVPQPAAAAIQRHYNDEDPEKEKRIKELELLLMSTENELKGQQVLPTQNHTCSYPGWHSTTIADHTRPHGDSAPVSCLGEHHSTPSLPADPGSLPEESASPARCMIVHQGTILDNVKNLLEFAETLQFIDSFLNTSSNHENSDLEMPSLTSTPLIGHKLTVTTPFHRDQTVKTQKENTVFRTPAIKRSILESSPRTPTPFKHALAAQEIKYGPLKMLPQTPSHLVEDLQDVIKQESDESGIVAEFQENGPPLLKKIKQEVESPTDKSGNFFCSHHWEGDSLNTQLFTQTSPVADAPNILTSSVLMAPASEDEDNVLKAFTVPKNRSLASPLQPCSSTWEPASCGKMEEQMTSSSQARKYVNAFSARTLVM
Chain of Oxysterols receptor LXR-beta (Homo sapiens) (P55055 whole entry, looked up, the tested form may be a part): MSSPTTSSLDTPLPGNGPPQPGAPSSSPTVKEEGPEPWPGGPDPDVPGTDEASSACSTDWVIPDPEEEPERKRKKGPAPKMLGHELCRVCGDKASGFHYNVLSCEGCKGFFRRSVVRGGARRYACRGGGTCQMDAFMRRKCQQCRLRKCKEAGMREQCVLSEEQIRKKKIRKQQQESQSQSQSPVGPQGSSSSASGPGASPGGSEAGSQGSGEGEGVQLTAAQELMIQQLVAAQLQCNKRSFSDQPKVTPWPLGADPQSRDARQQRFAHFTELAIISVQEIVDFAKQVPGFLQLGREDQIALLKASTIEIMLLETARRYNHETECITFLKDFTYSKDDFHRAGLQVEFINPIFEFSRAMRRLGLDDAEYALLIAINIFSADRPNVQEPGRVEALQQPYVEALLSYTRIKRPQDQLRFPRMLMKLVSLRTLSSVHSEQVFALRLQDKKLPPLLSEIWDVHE
Chain of Estrogen-related receptor gamma (Homo sapiens) (P62508 whole entry, looked up, the tested form may be a part): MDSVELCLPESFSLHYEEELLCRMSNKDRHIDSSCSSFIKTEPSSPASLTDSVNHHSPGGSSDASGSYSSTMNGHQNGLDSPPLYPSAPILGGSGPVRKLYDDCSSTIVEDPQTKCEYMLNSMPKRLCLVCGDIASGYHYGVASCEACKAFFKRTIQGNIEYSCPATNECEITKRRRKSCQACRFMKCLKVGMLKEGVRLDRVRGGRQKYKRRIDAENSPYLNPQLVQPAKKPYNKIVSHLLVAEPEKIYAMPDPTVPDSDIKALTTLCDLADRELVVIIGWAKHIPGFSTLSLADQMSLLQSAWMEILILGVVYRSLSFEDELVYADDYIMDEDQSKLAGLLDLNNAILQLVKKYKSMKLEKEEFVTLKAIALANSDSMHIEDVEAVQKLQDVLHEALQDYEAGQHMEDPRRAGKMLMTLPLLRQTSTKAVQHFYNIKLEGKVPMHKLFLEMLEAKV
Chain of Steroid hormone receptor ERR1 (Homo sapiens) (P11474 whole entry, looked up, the tested form may be a part): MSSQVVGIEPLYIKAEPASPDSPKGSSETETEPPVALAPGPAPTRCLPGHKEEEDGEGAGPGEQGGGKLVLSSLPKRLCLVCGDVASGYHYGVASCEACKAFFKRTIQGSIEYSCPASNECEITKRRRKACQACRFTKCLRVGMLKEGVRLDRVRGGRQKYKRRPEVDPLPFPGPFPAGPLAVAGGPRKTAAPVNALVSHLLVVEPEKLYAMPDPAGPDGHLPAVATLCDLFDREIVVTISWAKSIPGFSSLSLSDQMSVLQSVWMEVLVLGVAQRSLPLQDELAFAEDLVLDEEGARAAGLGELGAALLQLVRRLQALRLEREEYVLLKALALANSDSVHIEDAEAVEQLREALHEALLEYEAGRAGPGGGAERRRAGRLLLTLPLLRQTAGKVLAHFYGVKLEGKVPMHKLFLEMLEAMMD

On to `Cc1ccccc1O`, for which the result in test [1], in test [2], in test [3], in test [4], in [5] and in [6] was inactive. The result in [7], in [8], in test [9] and in test [10] was inactive.
For `Clc1ccc(Cl)cc1`, the call in [1], in test [2], in test [4], in test [5], in test [6] and in [7] was inactive. Also, the compound was called inactive in [8], in [9], in test [11], in test [12], in [13] and in [10].
Regarding `Sc1ccccc1`, the outcome in test [1], in test [2], in test [4], in [5], in test [6] and in [7] was inactive. Besides, the call in test [8], in test [9], in [12], in test [13] and in [10] was inactive.
As for `C=CC(N)=O`, the call in test [1], in test [2], in test [14], in [5], in [7] and in [15] was inactive. Besides, the outcome in [9], in test [11], in [12], in [13] and in test [10] was inactive. Moreover, the AC50 (commonly the concentration giving half of the maximal activity seen) in test [3] is 100 µM (active).
Consider `CCCCCCCCOC(=O)c1ccccc1C(=O)OCCCCCCCC`, for which the compound was called inactive in test [1], in test [2], in test [3], in test [4], in test [5] and in test [6]. In addition, the call in [16] and in test [10] was inactive.
Regarding `CCCCCCCCCC[N+](C)(C)CCCCCCCCCC`, the compound was classed as inactive in test [1], in [2], in [5], in test [16], in test [9] and in test [11]. For the same compound, the compound was classed as inactive in test [12], in test [13] and in [10]. In [3], the AC50 was 8.67 µM (active).
In the case of `CCC(C)(c1ccc(O)cc1)c1ccc(O)cc1`, the result in [1], in [2], in [4], in [5], in test [6] and in test [15] was inactive. Moreover, the call in test [16], in test [9], in test [11], in test [12], in test [13] and in test [10] was inactive. Besides, the AC50 in [5] was 54.8 µM (active) and 52.7 µM (active) and 16.7 µM (active).
As for `Oc1ccc(Cl)cc1Cl`, the compound was called inactive in [1], in test [2], in test [3], in test [5], in test [15] and in test [16]. For the same compound, the call in test [9], in test [11], in test [12], in [13] and in test [10] was inactive.
